Source: PubChem BioAssay (NCI)
Compounds without any hit were thinned out: in the full panel of roughly 83,000, 20% have a hit.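 Single-concentration screen, 48 h exposure, 96-well plates. Endpoint: percent growth. Below 10 = active.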 The source made the active and inactive calls.

Tests used:
Test in all cases: NCI-60 one-dose screen, 48 h (100 = growth as untreated, 0 = no growth, -100 = all killed)
Conditions in all cases: 10 µM unless noted
[1] = test system: SNB-75 CNS
[2] = test system: SNB-19 CNS
[3] = test system: U251 CNS
[4] = test system: PC-3 prostate
[5] = test system: SK-MEL-5 melanoma
[6] = test system: UACC-62 melanoma
[7] = test system: LOX IMVI melanoma
[8] = test system: SK-MEL-28 melanoma
[9] = test system: SK-MEL-2 melanoma

Measured: growth

CCCCCCNC(=O)Oc1ccc(/C(=C(/C)c2ccccc2)c2ccc(OCCN3CCCCCC3)cc2)cc1
inactive: [1] 56% | [2] 66.7% | [3] 22.1% | [4] 38.7% | [5] 20.1% | [6] 44.2% | [8] 44.4% | [9] 95.9%
active: [7] -14.5%

CC(C)(C)Nc1nc2c(OCCc3ccccc3)cccn2c1-c1ccccc1Cl
inactive: [1] 34.5% | [2] 18.4%
active: [3] -44.7% | [4] -40% | [5] -92.5% | [6] -42.1% | [7] -96% | [8] 0.829% | [9] -76.2%

C=CCSc1ccc2c(c1)C(N1CCNCC1)=Nc1ccccc1O2
inactive: [1] 79.8% [8.25 µM] | [2] 82.7% [8.25 µM] | [3] 61.3% [8.25 µM] | [4] 66.9% [8.25 µM] | [5] 85.5% [8.25 µM] | [6] 91.6% [8.25 µM] | [7] 51.5% [8.25 µM] | [8] 80.3% [8.25 µM] | [9] 92.3% [8.25 µM]

CCN1C(=S)N(c2ccccc2)C2NC(=O)N(/N=C/C=C/c3ccccc3OC)C21 (stereo not drawn)
inactive: [1] 71.8% | [2] 87.6% | [3] 89.4% | [4] 90.3% | [5] 92.4% | [6] 81.7% | [7] 75.4% | [8] 95.3% | [9] 120%

CCCSc1nc(Nc2ccc(/C(C)=N\NC(N)=S)cc2)c(C#N)c(-c2ccc(OC)cc2)n1
inactive: [1] 56% | [2] 39.7% | [3] 17.1% | [4] 99.8% | [5] 58.2% | [6] 87.7% | [7] 68% | [8] 79.8% | [9] 89.7%

N#Cc1nc(-c2ccccc2)oc1S(=O)(=O)N1CCCCC1
inactive: [1] 94.8% | [2] 95.8% | [3] 94.5% | [4] 88.1% | [5] 93.7% | [6] 96.4% | [8] 85.1% | [9] 97.9%
active: [7] -82.5%

COc1ccc(NC2=C(Cl)C(=O)C(C)=C(C)C2=O)cc1OC
inactive: [1] 126% | [2] 84.7% | [3] 77.7% | [4] 67.9% | [6] 81.2% | [8] 108% | [9] 83.7%

N#Cc1nc(-c2ccccc2)oc1S(=O)(=O)N1CCN(CCc2ccccn2)CC1
active: [7] -79.2%
inactive: [1] 87.2% | [2] 97.7% | [3] 88% | [4] 86% | [5] 97.6% | [6] 83.6% | [8] 43.6% | [9] 108%

CN1CCN(Cc2ccc(NC(=O)c3cncc(C#Cc4cnc5[nH]ncc5c4)c3)cc2C(F)(F)F)CC1
active: [6] 1.56% | [7] 2.34% | [8] 1.4% | [9] -49.6%
inactive: [1] 64% | [2] 59.3% | [3] 31.3% | [4] 42.3% | [5] 43.4%

Cc1ccc(/C=C/c2nn3c(-c4ccco4)nnc3s2)cc1C
inactive: [1] 96.5% | [2] 94.9% | [3] 95.7% | [4] 89.9% | [5] 103% | [6] 94.8% | [7] 89.3% | [8] 104% | [9] 128%

Fc1ccc(-c2cc3nc(C(Cl)Cl)nc(-c4ccccc4)n3n2)cc1
inactive: [5] 75.2% | [6] 36.2% | [7] 86.9% | [9] 53.5%
active: [1] -30% | [2] -6.52% | [3] -58.2% | [4] -24.5% | [8] -7.7%

CC(C)(C)Nc1nc2c(OCCc3ccccc3)cccn2c1-c1ccc(O)cc1
inactive: [1] 124% | [2] 68.3% | [3] 53.1% | [4] 28.8% | [5] 50.6% | [6] 70.4% | [7] 34.9% | [9] 85.1%

Cc1cc2nc3c4cc(Cl)ccc4n(CC(=O)NCCN(C)C)c3nc2cc1C
active: [3] -38% | [8] -88.6%
inactive: [1] 64.1% | [2] 81.5% | [4] 60.8% | [5] 89.8% | [6] 79.4% | [9] 112%
